Laboratory results published in PubChem BioAssay (NCI).
This is part of a sample that, as a whole, favours compounds with a hit. Of some 83,000 tested, about 20% had one in any assay.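 Each cell line was grown in a 96-well plate and treated with one concentration of compound for 48 hours. Values below 10 were considered active.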 The source made the active and inactive calls.

Columns and labels:
Experiment in all cases: NCI-60 one-dose screen, 48 h (100 = growth as untreated, 0 = no growth, -100 = all killed)
HCT-15 colon = details: 10 µM unless noted
HT29 colon = details: 10 µM unless noted
SNB-75 CNS = details: 10 µM
SNB-19 CNS = details: 10 µM unless noted
U251 CNS = details: 10 µM unless noted
PC-3 prostate = details: 10 µM unless noted
SK-MEL-5 melanoma = details: 10 µM unless noted
UACC-62 melanoma = details: 10 µM unless noted
LOX IMVI melanoma = details: 10 µM unless noted
SK-MEL-28 melanoma = details: 10 µM unless noted
SK-MEL-2 melanoma = details: 10 µM unless noted
EKVX NSCLC = details: 10 µM unless noted
SN12C renal = details: 10 µM unless noted
UO-31 renal = details: 10 µM unless noted
TK-10 renal = details: 10 µM unless noted
ACHN renal = details: 10 µM unless noted
CAKI-1 renal = details: 10 µM unless noted
A498 renal = details: 10 µM unless noted
CCRF-CEM leukemia = details: 10 µM unless noted
MOLT-4 leukemia = details: 10 µM unless noted

Measured: growth

c1ccc(-c2cn(-c3ccccc3)c(-c3ccccc3)n2)cc1
active: CCRF-CEM leukemia -25.8% | MOLT-4 leukemia -13.3%
inactive: HCT-15 colon 60.9% | HT29 colon 70.5% | SNB-75 CNS 81.3% | SNB-19 CNS 85.6% | U251 CNS 56.4% | PC-3 prostate 59.5% | SK-MEL-5 melanoma 108% | UACC-62 melanoma 76.9% | LOX IMVI melanoma 69.3% | SK-MEL-28 melanoma 98.9% | SK-MEL-2 melanoma 81.7% | EKVX NSCLC 89.1% | SN12C renal 97.7% | UO-31 renal 41.4% | TK-10 renal 81.8% | ACHN renal 91.1% | CAKI-1 renal 98.4% | A498 renal 94.5%

OB(O)c1cccc(-c2nc3ccc4[nH]ncc4c3c3c2CCCC3)c1F
active: CAKI-1 renal -24.3%
inactive: HCT-15 colon 35.2% | HT29 colon 45.2% | SNB-19 CNS 58.3% | U251 CNS 50.6% | PC-3 prostate 55.5% | SK-MEL-5 melanoma 79.5% | UACC-62 melanoma 27.4% | LOX IMVI melanoma 26.3% | SK-MEL-28 melanoma 92.5% | SK-MEL-2 melanoma 57.1% | EKVX NSCLC 50.2% | SN12C renal 47.7% | UO-31 renal 27% | TK-10 renal 18.3% | ACHN renal 32.2% | A498 renal 12.7% | CCRF-CEM leukemia 29.7% | MOLT-4 leukemia 52%

O=C1c2c(Cl)c(Cl)c(Cl)c(Cl)c2C(=O)C2(Cl)CC=CCC12Cl (stereo not given)
active: HCT-15 colon -74.2% | HT29 colon -39.2% | U251 CNS -30.2% | PC-3 prostate -55.4% | LOX IMVI melanoma -84.3% | SK-MEL-28 melanoma -58.8% | SK-MEL-2 melanoma -49.4% | TK-10 renal -92.5% | ACHN renal -81% | CAKI-1 renal -15.1%
inactive: SNB-19 CNS 13.5% | SK-MEL-5 melanoma 57.3% | UACC-62 melanoma 32.6% | EKVX NSCLC 98.7% | SN12C renal 24.4% | UO-31 renal 17.9% | A498 renal 104%

C/C(=N/NC(=S)Nc1ccccc1)c1nc2ccc(Cl)cc2[nH]1
active: HCT-15 colon 0.555% | HT29 colon -88.5% | SNB-75 CNS -75.5% | SNB-19 CNS -33.7% | U251 CNS -44.2% | PC-3 prostate -47.7% | SK-MEL-5 melanoma -97.3% | UACC-62 melanoma -72.6% | LOX IMVI melanoma -75.8% | SK-MEL-28 melanoma -96.6% | SK-MEL-2 melanoma -93.6% | EKVX NSCLC -23.6% | SN12C renal -37.4% | UO-31 renal -35.5% | TK-10 renal -39.1% | ACHN renal 7.65% | CAKI-1 renal 9.36% | A498 renal -81.4% | MOLT-4 leukemia -16.7%

Cc1ccc(CSC(=N)N)cc1C
inactive: HCT-15 colon 116% | HT29 colon 104% | SNB-19 CNS 98.7% | U251 CNS 111% | PC-3 prostate 87.7% | SK-MEL-5 melanoma 105% | UACC-62 melanoma 97.8% | LOX IMVI melanoma 91.9% | SK-MEL-28 melanoma 111% | SK-MEL-2 melanoma 125% | EKVX NSCLC 100% | SN12C renal 104% | UO-31 renal 87.7% | TK-10 renal 102% | ACHN renal 107% | CAKI-1 renal 93.4% | A498 renal 103%

Cc1nc2ncccc2nc1Nc1ccc(S(=O)(=O)Nc2ccccn2)cc1
inactive: HCT-15 colon 123% | HT29 colon 121% | SNB-19 CNS 88.5% | U251 CNS 94.4% | PC-3 prostate 88.1% | SK-MEL-5 melanoma 99% | UACC-62 melanoma 89.4% | LOX IMVI melanoma 85.1% | SK-MEL-28 melanoma 101% | SK-MEL-2 melanoma 104% | EKVX NSCLC 98% | SN12C renal 93.7% | UO-31 renal 61.5% | TK-10 renal 106% | ACHN renal 95.2% | CAKI-1 renal 82.6% | A498 renal 104% | CCRF-CEM leukemia 107% | MOLT-4 leukemia 91.9%

COc1ccc(S(=O)(=O)NCCCNc2nccc(-c3c(-c4cccc([N+](=O)[O-])c4)nc4sccn34)n2)cc1
inactive: HCT-15 colon 30.9% | HT29 colon 31.1% | SNB-19 CNS 74.6% | U251 CNS 71.8% | PC-3 prostate 23.9% | UACC-62 melanoma 10.1% | LOX IMVI melanoma 30.1% | SK-MEL-28 melanoma 61.4% | SK-MEL-2 melanoma 41.4% | EKVX NSCLC 57.2% | SN12C renal 42.8% | UO-31 renal 19.7% | TK-10 renal 89.1% | ACHN renal 33.8% | CAKI-1 renal 34.9% | A498 renal 46.2% | CCRF-CEM leukemia 18.7% | MOLT-4 leukemia 22.5%
active: SK-MEL-5 melanoma -20.5%

CN(C)c1oc(C2OC2c2ccccc2)nc1C#N (stereo not given)
inactive: HCT-15 colon 106% | HT29 colon 92.9% | SNB-19 CNS 83.2% | U251 CNS 94% | PC-3 prostate 101% | SK-MEL-5 melanoma 102% | UACC-62 melanoma 76.1% | LOX IMVI melanoma 99.3% | SK-MEL-28 melanoma 87.8% | SK-MEL-2 melanoma 99.4% | EKVX NSCLC 102% | SN12C renal 95.1% | UO-31 renal 77.8% | TK-10 renal 129% | ACHN renal 94.7% | CAKI-1 renal 93.7% | A498 renal 123% | CCRF-CEM leukemia 86.1% | MOLT-4 leukemia 97.7%

CCCCOc1ccc(/C=C2/SC(N3CCCC3)=NC2=O)cc1
inactive: HCT-15 colon 97.2% | HT29 colon 94.6% | SNB-19 CNS 92.8% | U251 CNS 84.6% | PC-3 prostate 88.7% | SK-MEL-5 melanoma 95.2% | UACC-62 melanoma 87.4% | LOX IMVI melanoma 96.2% | SK-MEL-28 melanoma 101% | SK-MEL-2 melanoma 105% | EKVX NSCLC 94.5% | SN12C renal 87.3% | UO-31 renal 82.4% | TK-10 renal 103% | ACHN renal 103% | CAKI-1 renal 96.8% | A498 renal 91.3% | CCRF-CEM leukemia 84.3% | MOLT-4 leukemia 95.6%

O=C1/C(=C/c2ccc(Cl)cc2)CN(C(=O)CCN2CCC(=NO)CC2)C/C1=C\c1ccc(Cl)cc1
active: HCT-15 colon -90.9% | HT29 colon -71.8% | SNB-19 CNS -93.2% | U251 CNS -91.1% | PC-3 prostate -55.2% | SK-MEL-5 melanoma -84.8% | UACC-62 melanoma -75.4% | LOX IMVI melanoma -92.7% | SK-MEL-28 melanoma -89.7% | SK-MEL-2 melanoma -68.4% | EKVX NSCLC -46.5% | SN12C renal -75.2% | UO-31 renal -92.5% | TK-10 renal -74.7% | ACHN renal -61.5% | CAKI-1 renal -73.9% | A498 renal -59.8% | CCRF-CEM leukemia -23.3% | MOLT-4 leukemia -12.4%

COc1ccc(Nc2nn3c(-c4ccccc4)cc(-c4ccccc4)nc3c2C(N)=O)c(OC)c1
inactive: HCT-15 colon 70.5% | HT29 colon 41.9% | SNB-19 CNS 58.2% | U251 CNS 18.6% | PC-3 prostate 44.6% | SK-MEL-5 melanoma 55.9% | UACC-62 melanoma 40.7% | LOX IMVI melanoma 54.6% | SK-MEL-28 melanoma 71% | SK-MEL-2 melanoma 70.1% | EKVX NSCLC 67.7% | SN12C renal 46.4% | UO-31 renal 86.9% | TK-10 renal 29.7% | ACHN renal 67% | CAKI-1 renal 77.4% | A498 renal 70.5% | CCRF-CEM leukemia 73.2% | MOLT-4 leukemia 72.3%

CC(C)(C)n1cc(-c2ccnc(NCCCNS(=O)(=O)c3ccccc3)c2)c(-c2cccc(O)c2)n1
inactive: SNB-19 CNS 76% | U251 CNS 48.5% | PC-3 prostate 30.3% | SK-MEL-5 melanoma 16.1% | UACC-62 melanoma 59.8% | SK-MEL-28 melanoma 44.1% | SK-MEL-2 melanoma 60.1% | EKVX NSCLC 57.3% | SN12C renal 52.8% | UO-31 renal 55.7% | TK-10 renal 89.7% | ACHN renal 45.6% | CAKI-1 renal 52.9% | A498 renal 40.2% | CCRF-CEM leukemia 35.1% | MOLT-4 leukemia 32.1%
active: HCT-15 colon -4.07% | HT29 colon 8.45% | LOX IMVI melanoma -43.3%

CC(C)(C)n1cc(-c2ccnc(NCCNS(=O)(=O)c3ccc(C(F)(F)F)cc3)c2)c(-c2cccc(O)c2)n1
inactive: HCT-15 colon 11.7% | HT29 colon 12.4% | SNB-19 CNS 70.5% | U251 CNS 36.8% | PC-3 prostate 25.4% | SK-MEL-5 melanoma 20.9% | UACC-62 melanoma 64.1% | LOX IMVI melanoma 25.8% | SK-MEL-28 melanoma 51.3% | SK-MEL-2 melanoma 66.5% | EKVX NSCLC 52.2% | SN12C renal 52.8% | UO-31 renal 48.1% | TK-10 renal 98.7% | ACHN renal 57.1% | CAKI-1 renal 65.9% | A498 renal 55.1% | CCRF-CEM leukemia 46.1% | MOLT-4 leukemia 28.9%

CCOC(=O)CC(=O)OC
inactive: HCT-15 colon 102% | HT29 colon 96.5% | SNB-19 CNS 96.3% | U251 CNS 101% | PC-3 prostate 95.3% | SK-MEL-5 melanoma 100% | UACC-62 melanoma 104% | LOX IMVI melanoma 100% | SK-MEL-28 melanoma 104% | SK-MEL-2 melanoma 107% | EKVX NSCLC 99.1% | SN12C renal 108% | UO-31 renal 90.4% | TK-10 renal 106% | ACHN renal 107% | CAKI-1 renal 91.2% | A498 renal 92.2% | CCRF-CEM leukemia 97.5% | MOLT-4 leukemia 83.3%

O=S(=O)(NCCCNc1nccc(-n2ccc3cccnc32)n1)c1ccc(Br)cc1
inactive: HCT-15 colon 102% | HT29 colon 107% | SNB-19 CNS 102% | U251 CNS 106% | PC-3 prostate 96.5% | SK-MEL-5 melanoma 101% | UACC-62 melanoma 99.5% | LOX IMVI melanoma 96.3% | SK-MEL-28 melanoma 108% | SK-MEL-2 melanoma 108% | EKVX NSCLC 93% | SN12C renal 102% | UO-31 renal 107% | TK-10 renal 121% | ACHN renal 108% | CAKI-1 renal 94.2% | A498 renal 102% | CCRF-CEM leukemia 102% | MOLT-4 leukemia 100%

O=C1/C(=C/c2ccccc2)CN(C(=O)CCN2CCC(=NO)CC2)C/C1=C\c1ccccc1
inactive: SK-MEL-2 melanoma 55.2% | A498 renal 80%
active: HCT-15 colon -42.7% | HT29 colon -81% | SNB-19 CNS -18.6% | U251 CNS -52.7% | PC-3 prostate -7.51% | SK-MEL-5 melanoma -59.2% | UACC-62 melanoma -59.7% | LOX IMVI melanoma -90.7% | SK-MEL-28 melanoma -27.4% | EKVX NSCLC 1.08% | SN12C renal -18.6% | UO-31 renal -84% | TK-10 renal 0.636% | ACHN renal -11% | CAKI-1 renal -6.16% | CCRF-CEM leukemia -2.62% | MOLT-4 leukemia 8.95%

NC(=O)CCCN1C/C(=C\c2ccccc2)C(=O)c2ccccc21
inactive: HCT-15 colon 105% | HT29 colon 93.2% | SNB-19 CNS 88.7% | U251 CNS 96.7% | PC-3 prostate 89.6% | SK-MEL-5 melanoma 104% | UACC-62 melanoma 87.2% | LOX IMVI melanoma 104% | SK-MEL-28 melanoma 95.7% | SK-MEL-2 melanoma 90.4% | EKVX NSCLC 106% | SN12C renal 92.4% | UO-31 renal 78.1% | TK-10 renal 95% | ACHN renal 98.7% | CAKI-1 renal 90.6% | A498 renal 107% | CCRF-CEM leukemia 110% | MOLT-4 leukemia 104%
